Consider 14 compounds from PubChem BioAssay.

Broadly, the inhibition is the change of the read-out against control, counted positive when it falls.

Test [1] deals with TRPC4 beta (transient receptor potential cation channel C4), mouse. As to the kind of experiment: TRPC4 cation channel opening, retest – cell-based, Fluo4 calcium, HEK293 TRPC4beta/mu-opioid, duplicates, 10 µM, confirmation (AID 2426;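 active = fluorescence ratio normalized to control raised more than 50% in primary screen plus both repeat runs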). Particulars: Fluo4 calcium fluorescence, at 10 µM; active compounds read high.
Test [2] deals with transient receptor potential cation channel C4 beta (TRPC4), mouse. As to the kind of experiment: TRPC4 cation channel opening, second retest – cell-based, second round, Fluo4, HEK293 TRPC4beta/mu-opioid, 1 µM, confirmation (AID 2461;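 active = primary screen active and over 50% activation in each of two duplicate runs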). To be noted: Fluo4 calcium fluorescence, at 1 µM; active compounds read high.
Test [3] has as its system TRPC4 (transient receptor potential cation channel C4 beta), mouse. Briefly: potentiation of DAMGO EC20 TRPC4 response – cell-based, second round, Fluo-4, HEK293 TRPC4beta/mu-opioid, 1 µM, confirmation (AID 2554;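 active = primary screen hit whose fluorescence ratio, in both repeats, exceeds the weak agonist control mean by 3 SD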). To be noted: DAMGO EC20, Fluo-4 calcium flux, at 1 µM; active compounds read high. (Calcium assays in cells follow changes in intracellular calcium, usually with a dye or a luminescent sensor.)

Test [4] concerns TRPC4 beta (transient receptor potential cation channel C4), mouse. As to the kind of experiment: potentiation of DAMGO EC20 TRPC4 response – cell-based, Fluo-4, HEK293 TRPC4beta/mu-opioid, confirmation (AID 2555;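 active = primary screen hit whose calcium fluorescence ratio, in both repeats, exceeds the weak agonist control mean by 3 SD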). Particulars: DAMGO EC20, Fluo-4 calcium flux, at 10 µM; active compounds read high.
The target of test [5] is Short transient receptor potential channel 4 (Mus musculus) (UniProt Q9QUQ5). Briefly: blockers of DAMGO-evoked TRPC4 calcium flux – cell-based, Fluo4, HEK293 TRPC4beta/mu-opioid, confirmation (AID 2636;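 active = calcium signal cut by more than 3 SD below the full-agonist control yet still positive, in both repeats and the earlier primary screen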). To be noted: at 10 µM; active compounds read high.
Test [6] shares this target. Briefly: blockers of DAMGO-evoked TRPC4 calcium flux – cell-based, second round, Fluo4, HEK293 TRPC4beta/mu-opioid, 1 µM, confirmation (AID 2637;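 active = calcium signal ratio cut to more than 3 SD under the fully stimulated control mean yet still positive, in both repeats and the primary screen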;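 as to inhibition: percent of integrated ratio relative to wells lacking test compound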). To be noted: at 1 µM; active compounds read high.
Test [7] shares this target. Briefly: calcium entry via TRPC4 opening agents – cell-based, HEK293 TRPC4/mu-opioid, Fluo-4 calcium, dose response (AID 434937;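 active = primary screen activator hit with a dose response curve and TRPC4 channel activation at any tested dose; inactive = no activation, no dose response, or not a primary hit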).
Test [8] has the same target. Briefly: potentiation of DAMGO-evoked TRPC4 calcium signal – cell-based, HEK293 TRPC4/mu-opioid, Fluo-4 calcium, EC20 DAMGO, dose response (AID 434941;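 active = earlier screen potentiator hit that boosts the TRPC4 ion channel at some dose, with a dose response; inactive = no potentiation, no dose response, or not a prior hit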;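 also: calcium entry triggered by an EC20 dose of DAMGO at the co-expressed mu-opioid receptor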).
Test [9] shares this target. As to the kind of experiment: block of DAMGO-driven TRPC4 calcium entry – cell-based, HEK293 TRPC4/mu-opioid, Fluo-4 calcium, dose response (AID 434942;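 active = primary screen inhibitor hit that blocks the TRPC4 channel at some tested dose, yielding a dose curve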).
Test [10] addresses Short transient receptor potential channel 6 (Mus musculus) (UniProt Q61143). As to the kind of experiment: TRPC6 blockade by TRPC4 inhibitor hits – cell-based, HEK293, membrane potential dye, duplicate, selectivity assay for TRPC4 inhibitor project, confirmation (AID 434948;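 active = active in primary screen and both duplicates, each dropping signal beyond three positive-control SD with fluorescence still positive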). Particulars: HEK293 TRPC6, membrane potential dye fluorescence, at 10 µM; inhibition: active compounds read high, stimulated with maximal-effect acetylcholine unless noted; outcome: stimulated with maximal-effect acetylcholine unless noted.

Test [11] shares this target. Briefly: TRPC6 opening by TRPC4 activator hits – cell-based, HEK293, membrane potential dye, duplicate, selectivity assay for TRPC4 activator project, confirmation (AID 434950;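 active = membrane potential signal rise above negative control mean plus 3 SD in both duplicates, also active in the earlier TRPC4 screen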;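 as to activation: 0% = buffer only wells and 100% = acetylcholine maximal-effect wells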). To be noted: HEK293 TRPC6, membrane potential fluorescence, at 10 µM; activation: active compounds read high; outcome: activation.
Test [12] shares this target. As to the kind of experiment: positive modulators of mouse TRPC6 channel – HEK293 cells, membrane potential dye, duplicate, selectivity assay for TRPC4 potentiator project, confirmation (AID 434952;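 active = compound raising the membrane signal above positive-control mean plus 3 SD in both repeats, and a primary screen hit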). Particulars: HEK293 TRPC6, membrane potential dye fluorescence, at 10 µM; maximal acetylcholine added after compound unless noted.
The target in test [13] is Short transient receptor potential channel 4 (Mus musculus) (UniProt Q9QUQ5). As to the kind of experiment: calcium flux activators in TRPC4/5HT1a cells, counter-screen for TRPC4 activator project, cell-based, second counter screen, HEK293 TRPC4/5HT1a, Fluo-4 (AID 434977). To be noted: Fluo-4 calcium flux, at 10 µM; active compounds read high.
Test [14] is described as follows: serotonin-gated TRPC4 signal block – cell-based, second counter screen, HEK293 TRPC4/5HT1a, Fluo-4, counter-screen for TRPC4 inhibitor project, confirmation (AID 434978;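 active = primary screen active whose calcium signal fell more than 3 SD beyond the full-serotonin control mean in both duplicate plates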;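 as to outcome: serotonin given first at submaximal then at maximal dose after compound preincubation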). To be noted: Fluo-4 calcium flux, at 10 µM; inhibition: active compounds read high, serotonin added to trigger calcium flux unless noted; outcome: serotonin added to trigger calcium flux unless noted. On the technique in general: Counterscreens check selectivity or assay interference.

For test [15], the system named is TRPC4 (mouse), co-expressed with 5HT1a in HEK293. As to the kind of experiment: enhancement of serotonin-evoked TRPC4 response – cell-based, second counter screen, HEK293 TRPC4/5HT1a, Fluo-4, counter-screen for TRPC4 potentiator project, confirmation (AID 434979;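 active = signal rise over 3 SD above mean of control wells given weak agonist, in both repeats and first screen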). Particulars: Fluo-4 calcium flux, at 10 µM; outcome: serotonin added at its EC20 dose unless noted; potentiation: active compounds read high, serotonin added at its EC20 dose unless noted.

Test [16] is described as follows: nonspecific calcium rise without TRPC4 – cell-based, HEK293 mu-opioid receptor line, counter-screen for TRPC4 activator project, confirmation (AID 449723;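 active = hit in primary screen, with calcium signal over 5 SD above buffer well mean in both duplicates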;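 also: counter screen cells carry the mu-opioid receptor alone and lack TRPC4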). To be noted: HEK293 mu-opioid cells, Fluo-4 calcium fluorescence, at 10 µM; active compounds read high.
Test [17] in a line: nonspecific potentiation of DAMGO calcium response – cell-based, HEK293 mu-opioid receptor line, counter-screen for TRPC4 allosteric potentiator project, confirmation (AID 449724;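 active = calcium signal rise more than 3 SD above the low-dose agonist control mean, in both duplicate plates and the primary screen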;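 also: HEK293 cells carrying mu-opioid receptor only with no TRPC4 channel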). To be noted: HEK293 mu-opioid receptor cells, Fluo-4 calcium flux, at 10 µM; compound added before EC20 DAMGO stimulus unless noted.
Test [18] addresses Inward rectifier potassium channel 2 (Mus musculus) (UniProt P35561). Briefly: inhibition of Kir2.1 inward rectifier potassium flux – cell-based, FluxOR thallium flux, duplicate, confirmation (AID 2032;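 active = Primary-screen hit whose thallium flux fell at least 3 control SD below untreated wells in both duplicates, with normal baseline fluorescence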). To be noted: Kir2.1-expressing cells, FluxOR thallium flux fluorescence, at 10 µM; active compounds read low.
Test [19] is described as follows: parental HEK293 cell activity, no Kir2.1 – FluxOR thallium flux, duplicate, single concentration, counter-screen for Kir2.1 inhibitor project, confirmation (AID 2105;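 active = dye signal at least 3 control SD above or below untreated wells in both duplicates, raw fluorescence within 3, either direction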). Particulars: parental HEK293 cells, FluxOR thallium flux fluorescence, at 10 µM; 0% = unstimulated blank wells.
Test [20] can be described thus: nonspecific flux increase, KCNQ1-free cells – parental CHO cells, counter-screen for KCNQ1 potentiator project (AID 493006;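 active = duplicate-averaged activation above buffer control mean plus 5 SD of those controls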;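 also: fluorescence ratio of max minus min over baseline after K+ and Tl+ depolarization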). To be noted: parental CHO-K1 cells, FluxOR thallium flux, at 10 µM; active compounds read high.

For some assays here: Potency and affinity values are given separately. This is one part of the list. Activity calls are given as the source filed them.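 The calls were made as follows, unless noted: active = calcium signal rise above buffer-control mean plus 5 SD in both duplicates, and also a hit in the primary screen; inactive = the rest.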

Sequence of Short transient receptor potential channel 4 (Mus musculus) (Q9QUQ5 whole entry, looked up): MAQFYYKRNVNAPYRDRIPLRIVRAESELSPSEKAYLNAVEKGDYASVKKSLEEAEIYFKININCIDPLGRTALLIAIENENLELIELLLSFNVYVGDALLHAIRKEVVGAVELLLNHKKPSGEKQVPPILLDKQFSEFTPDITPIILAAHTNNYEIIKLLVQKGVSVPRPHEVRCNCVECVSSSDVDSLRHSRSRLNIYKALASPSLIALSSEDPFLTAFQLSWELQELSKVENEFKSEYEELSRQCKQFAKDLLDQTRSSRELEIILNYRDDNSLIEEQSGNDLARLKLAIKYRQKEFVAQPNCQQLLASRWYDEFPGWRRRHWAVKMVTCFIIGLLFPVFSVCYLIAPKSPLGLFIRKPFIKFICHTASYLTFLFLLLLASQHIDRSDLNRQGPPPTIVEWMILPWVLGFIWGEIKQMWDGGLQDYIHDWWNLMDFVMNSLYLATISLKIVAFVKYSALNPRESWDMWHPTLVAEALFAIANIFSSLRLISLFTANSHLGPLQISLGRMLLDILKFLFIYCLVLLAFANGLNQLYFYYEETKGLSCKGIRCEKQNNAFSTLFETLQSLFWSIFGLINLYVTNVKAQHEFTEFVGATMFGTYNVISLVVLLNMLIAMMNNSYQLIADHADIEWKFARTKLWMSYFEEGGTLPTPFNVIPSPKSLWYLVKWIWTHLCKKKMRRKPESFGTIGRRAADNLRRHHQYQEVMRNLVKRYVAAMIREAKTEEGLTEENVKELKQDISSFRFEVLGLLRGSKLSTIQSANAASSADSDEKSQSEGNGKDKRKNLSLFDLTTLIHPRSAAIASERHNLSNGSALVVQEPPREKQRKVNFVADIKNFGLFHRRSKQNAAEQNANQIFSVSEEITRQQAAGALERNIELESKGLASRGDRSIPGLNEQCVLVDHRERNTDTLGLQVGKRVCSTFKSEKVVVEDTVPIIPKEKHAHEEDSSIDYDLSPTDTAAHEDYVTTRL
Sequence of Short transient receptor potential channel 6 (Mus musculus) (Q61143 whole entry, looked up): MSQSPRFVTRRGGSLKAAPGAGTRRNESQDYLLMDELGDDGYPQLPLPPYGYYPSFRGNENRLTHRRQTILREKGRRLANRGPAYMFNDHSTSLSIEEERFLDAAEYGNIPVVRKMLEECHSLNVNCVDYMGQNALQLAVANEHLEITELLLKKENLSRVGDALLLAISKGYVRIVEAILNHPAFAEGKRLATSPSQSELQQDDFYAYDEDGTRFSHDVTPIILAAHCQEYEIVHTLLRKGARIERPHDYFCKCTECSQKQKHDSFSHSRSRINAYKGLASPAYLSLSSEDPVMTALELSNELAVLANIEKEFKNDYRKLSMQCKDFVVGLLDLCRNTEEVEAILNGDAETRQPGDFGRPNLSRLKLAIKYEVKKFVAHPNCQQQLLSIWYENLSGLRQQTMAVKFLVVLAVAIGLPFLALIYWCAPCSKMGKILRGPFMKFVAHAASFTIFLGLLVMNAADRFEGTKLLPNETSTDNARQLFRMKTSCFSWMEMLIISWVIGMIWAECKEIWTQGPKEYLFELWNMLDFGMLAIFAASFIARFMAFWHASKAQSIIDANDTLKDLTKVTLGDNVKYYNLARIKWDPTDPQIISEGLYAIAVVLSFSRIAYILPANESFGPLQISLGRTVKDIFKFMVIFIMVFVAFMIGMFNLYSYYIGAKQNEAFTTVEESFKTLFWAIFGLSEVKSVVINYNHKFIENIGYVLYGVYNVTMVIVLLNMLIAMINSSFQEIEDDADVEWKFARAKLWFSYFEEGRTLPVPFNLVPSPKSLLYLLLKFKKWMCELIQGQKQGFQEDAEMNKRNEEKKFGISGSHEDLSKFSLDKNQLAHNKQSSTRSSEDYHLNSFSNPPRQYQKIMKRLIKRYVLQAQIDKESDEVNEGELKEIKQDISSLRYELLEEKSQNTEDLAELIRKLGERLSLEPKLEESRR
Sequence of Inward rectifier potassium channel 2 (Mus musculus) (P35561 whole entry, looked up): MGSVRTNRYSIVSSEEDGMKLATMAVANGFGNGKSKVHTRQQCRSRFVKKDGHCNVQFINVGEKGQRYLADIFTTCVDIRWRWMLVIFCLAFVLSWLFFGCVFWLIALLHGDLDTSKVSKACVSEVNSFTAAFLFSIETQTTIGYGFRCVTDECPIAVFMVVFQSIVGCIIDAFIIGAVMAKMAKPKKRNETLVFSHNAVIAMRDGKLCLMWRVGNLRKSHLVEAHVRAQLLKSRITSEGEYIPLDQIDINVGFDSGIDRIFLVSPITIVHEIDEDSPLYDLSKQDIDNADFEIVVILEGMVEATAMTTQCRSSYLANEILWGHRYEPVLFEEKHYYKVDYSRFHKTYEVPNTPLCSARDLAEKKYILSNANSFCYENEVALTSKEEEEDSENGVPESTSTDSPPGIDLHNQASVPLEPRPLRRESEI

In the case of `COC(=O)C1=C(c2cc3ccccc3s2)C[C@@H]2CC[C@H]1N2C(=O)NCCO`, the result in test [1], in test [2], in [3], in test [4], in [5] and in test [6] was inactive. The result in test [7], in test [8], in [9], in test [10], in test [12] and in [13] was inactive. Further, the result in test [14], in [15], in [16] and in test [17] was inactive. Also, the activation in [11] was 27% (active).

For `COC(=O)C(O)(c1ccc(NC(=S)NC(=O)c2ccc(Cl)cc2Cl)c(C)c1)C(F)(F)F` (stereo not drawn), the result in test [1], in test [2], in test [3], in test [5], in test [6] and in test [7] was inactive. The result in test [8], in test [9], in test [10], in test [11], in test [12] and in test [13] was inactive. The outcome in test [14], in [16] and in test [17] was inactive. Further, the results for the potentiation in [4] and in [15] were 18% (active) and 24.2% (active), respectively.

`COc1cc(-n2c(=S)[nH]c3ccc(C)cc3c2=O)c(Cl)cc1Cl`: the result in test [18] and in test [19] was inactive. Also, in test [20], the activation was 182% (active).

As to `CCNCCNc1ccc([N+](=O)[O-])c2cccnc12`, the result in test [1], in test [2], in [4], in test [5], in test [6] and in [7] was inactive. For the same compound, the outcome in test [8], in test [9], in test [10], in test [11], in test [12] and in [13] was inactive. Besides, the outcome in test [14], in test [15], in [16] and in test [17] was inactive. In addition, in test [3], the potentiation is 11% (active).

For the compound `COc1ccc(C[C@@H]2c3cc(O)c(OC)cc3CCN2C)cc1O`, the result in test [1], in test [2], in test [3], in test [4], in test [5] and in test [6] was inactive. Moreover, the result in test [7], in test [8], in test [9], in test [10], in test [11] and in test [12] was inactive. Besides, the result in test [13], in [14], in test [15], in test [16] and in test [17] was inactive.

As to `C=CCOC(=O)C1=C(C)OC(N)=C(C#N)[C@@]12C(=O)N(CC(N)=O)c1ccccc12`, the outcome in test [1], in test [2], in test [3], in test [5], in test [6] and in test [7] was inactive. The outcome in test [8], in [9], in test [10], in test [11], in test [12] and in [13] was inactive. Further, the outcome in test [14], in test [16] and in test [17] was inactive. Also, the potentiation is 26% (active) in [4] and 7.13% (active) in test [15].

For `Cc1cccc(N2CCc3c2nc2ccccc2c3N)c1`, the result in test [1], in test [2], in test [3], in test [4], in test [7] and in test [8] was inactive. Further, the compound was called inactive in [10], in test [11], in [12], in [13], in test [15] and in test [16]. Besides, the outcome in test [17] was inactive. Also, the inhibition in test [5] is 67% (active); in [6] it was 51% (active); in test [14], 24.6% (active).

For `CCOC(=O)C1(c2ccccc2)CCN(CC(=O)Nc2ccc(C)cc2)CC1`, the outcome in [1], in test [2], in [3], in test [4], in [6] and in test [7] was inactive. Also, the outcome in [8], in test [11], in test [13] and in [16] was inactive. The inhibition in test [5] was 80% (active). The outcome in test [10], in test [12], in test [14], in test [15] and in test [17] was “inactive [setting not given]” each time.

Take `COc1ccc(Br)cc1CN1CCN(C(=O)Cc2ccccc2)CC1`: the outcome in test [1], in test [2], in test [3], in test [4], in [6] and in test [7] was inactive. Further, the result in test [8], in test [10], in test [11], in test [12], in test [13] and in [15] was inactive. Also, the outcome in [16] and in test [17] was inactive. The inhibition is 89% (active) in [5] and 20.6% (active) in test [14].

On to `O=C(c1cccc(C(F)(F)F)c1)C1CCCN(Cc2ccccc2O)C1` (stereo not drawn), for which the result in test [1], in test [2], in test [3], in [4], in test [6] and in test [7] was inactive. Besides, the outcome in test [8], in [10], in [11], in test [12], in test [13] and in [15] was inactive. Also, the outcome in test [16] and in test [17] was inactive. The inhibition was 87% (active) in [5] and 24.6% (active) in test [14].

Regarding `CCN1CCN(c2cc(N3CCCC3)c([N+](=O)[O-])cc2F)CC1`, the outcome in test [1], in test [2], in test [5], in test [6], in test [7] and in test [8] was inactive. Further, the result in [9], in [10], in [11], in [12], in [13] and in test [14] was inactive. Further, the outcome in test [16] and in [17] was inactive. Also, the values for the potentiation in test [3], in test [4] and in [15] were 31% (active), 11% (active) and 17.9% (active), respectively.

Turning to `CC(Cc1ccccc1Sc1ccccc1)N(C)C` (stereo not drawn), the result in [1], in test [2], in test [3], in test [4], in [5] and in [6] was inactive. Besides, the result in test [7], in test [8], in [9], in test [10], in test [11] and in test [12] was inactive. Also, the outcome in test [13], in test [14], in [15], in test [16] and in test [17] was inactive.

Take `CCc1nccc2c1[nH]c1ccccc12`: the result in [1], in test [2], in test [3], in test [4], in test [7] and in test [8] was inactive. Besides, the call in [10], in test [11], in test [12], in test [13], in [15] and in [16] was inactive. Besides, the result in test [17] was inactive. For the same compound, the inhibition is 93% (active) in test [5], 63% (active) in [6] and 9.99% (active) in [14].

`O=C(CN1CCCC1)Nc1ccc(Cl)cc1C(=O)c1ccccc1`: the outcome in [1], in test [2], in [3], in [4], in [6] and in test [7] was inactive. The result in test [8], in test [10], in test [11], in [12], in test [13] and in [15] was inactive. Further, the outcome in test [16] and in test [17] was inactive. The figures for the inhibition in [5] and in test [14] were 90% (active) and 21.8% (active), respectively.
